Assay results reported in PubChem BioAssay AID1628 (Sanford-Burnham Center for Chemical Genomics, 2009).
The campaign covered roughly 190,000 compounds. About 930 (0.49%) were called active.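 How the source made its calls: active means z-score of insulin promoter reporter brightness in nuclei below -3 at 5 µM, with at least 500 cells counted; inconclusive means wells with under 500 cells, flagged as toxic or sparse; inactive means the rest.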 This is one part of the list. Potency and affinity values are given separately.

assay: insulin promoter down-regulators in MIN6 cells, imaging, high-content screening, mouse beta cells (AID 1628); details: MIN6 insulin promoter GFP reporter, at 5 µM, active compounds read low

Compound	z-score
Cc1noc(C)c1COC(=O)c1ccc(S(=O)(=O)NCc2ccco2)cc1	-4.22 (active)
COc1ccccc1NC(=O)CSc1nc2c(sc3ccccc32)c(=O)n1CCN(C)C	2.23 (inactive)
Nc1c(C(=O)NC2CCCC2)sc2nc(-c3cccs3)ccc12	3.89 (inactive)
Cc1ccccc1-n1ncc2c(SCC(=O)NCc3cccs3)ncnc21	3.57 (inactive)
CCOc1ccc(-n2c(SCC(=O)NC(C)CC)nc3n[nH]c(C)c3c2=N)cc1 (configuration not stated)	3 (inactive)
CCN(CC)c1ccc2cc(C(N)=O)/c(=N\NC(=O)c3ccncc3)oc2c1	5.56 (inactive)
Cc1ccc2[nH]c(-c3ccccc3)c(CN(C)C)c(=O)c2c1	4.17 (inactive)
CC(=O)Nc1ccc(Nc2c3ccccc3nc3ccccc23)cc1	-3.01 (active)
N=c1c2c(n(Cc3ccc([N+](=O)[O-])cc3)c3c1CCC3)CCCC2	-3.48 (active)
CN(C)C=Nc1ccc2nn(-c3ccccc3)nc2c1	3.14 (inactive)
C/C(=N/O)c1ccccn1	0.09 (inactive)
Cc1cc(C)c2nc(NNC(=O)c3ccc(S(=O)(=O)N4CCc5ccccc5C4)cc3)sc2c1	-5.92 (active)
COc1ccc(NC(=O)CSc2nnc(-c3cccs3)n2C)cc1OC	3.55 (inactive)
CCOC(=O)c1sc(-c2ccccc2)cc1NC(=O)CSc1nnnn1C	-3.34 (active)
COC(=O)c1ccc(NC(=O)CSc2nc3cccnc3n2C)cc1	-4.12 (active)
CN(/C(=N\S(=O)(=O)c1ccccc1)c1ccccc1)c1ccc(O)cc1	1.42 (inactive)
O=C(CSc1nc2ccc(Cl)cc2o1)NCc1ccc2c(c1)OCO2	3.95 (inactive)
O=C1Nc2ccc(Br)cc2C12NNc1ccccc1O2 (configuration not stated)	14.4 (inactive)
O=C(/C=C/c1cn(CC(O)CN2CCCCCC2)c2ccccc12)c1cccs1 (configuration not stated)	5.06 (inactive)
O=C1/C(=C/c2ccc(N3CCOCC3)o2)SC(=Nc2ccccc2)N1CCc1c[nH]c2ccccc12	17.8 (inactive)
O=S(=O)(Cc1ccc(Cl)cc1)c1ccccc1-c1nnc(-c2ccccc2)o1	13.8 (inactive)

Compound	z-score
O=C(Nc1nnc(-c2ccccc2)o1)Nc1ccccc1Cl	3.77 (inactive)
CCOC(=O)Cn1c2ccc(F)cc2c2nc(C)sc21	3.68 (inactive)
Cn1cc(/C=C2\SC(=S)N(NC(=O)c3ccccc3Cl)C2=O)c2ccccc21	7 (inactive)
CC(C)OC(=O)CN1C(=O)S/C(=C/c2ccc(N3CCCCC3)o2)C1=O	6.58 (inactive)
C(=N\Nc1nc(-c2ccccn2)nc2ccccc12)/c1ccccc1	-3.55 (active)
Cn1ccnc1Sc1nc(Nc2cccc(Cl)c2)nc(N2CCOCC2)n1	-0.82 (inactive)
COc1ccccc1NC(=O)c1c(NC(=O)c2ccco2)sc2c1CCC2	-3.67 (active)
CCCn1c(=N)n(CCOc2ccc(OC)cc2)c2ccccc21	-4.79 (active)
Cc1ccccc1CN(c1ccc(C(=O)NCC2CCCO2)cc1)S(C)(=O)=O (configuration not stated)	-4.88 (active)
Cc1[nH]c2ccccc2c1/C=N/Nc1ccc([N+](=O)[O-])cc1	13.9 (inactive)
O=C(OCC(=O)c1ccc[nH]1)c1ccccc1	2.07 (inactive)
COc1ccc(N(CCN2C(=O)c3ccccc3C2=O)C(=O)c2cccc([N+](=O)[O-])c2)cc1	3.09 (inactive)
Cc1n[nH]c(C)c1N1C(=O)c2cccc3c(N4CCCCCC4)ccc(c23)C1=O	8.27 (inactive)
CCCOc1ccc(Cn2cnc3ccccc32)cc1	-5.58 (active)
N#CC(C#N)=C1C=C2C=C(N3CCOCC3)CCC2CC1 (configuration not stated)	15.6 (inactive)
NC(=S)n1[nH]c(-c2ccc([N+](=O)[O-])cc2)c(N=Nc2cccc(Cl)c2)c1=O	-3.23 (active)
CCOC(=O)c1sc2cc([N+](=O)[O-])cc(SCC(C)C)c2c1N	13.9 (inactive)
Cc1cc(N2CCC(C(=O)N3CCN(c4cccc(C)c4C)CC3)CC2)n2ncnc2n1	-4.36 (active)
COc1ccc(NC(=O)c2[nH]c(C)c(C(C)=O)c2C)cc1Cl	3.83 (inactive)
C=C(C)Cn1c(=S)[nH]c2ccccc2c1=O	-6.61 (active)
CCOc1ccc(-c2c(C#N)c(N)nc3sc(C(=O)c4ccccc4)c(N)c23)cc1	9.11 (inactive)

Compound	z-score
O=C1/C(=C/c2c[nH]c3ccccc23)CCC/C1=C\c1c[nH]c2ccccc12	4.59 (inactive)
CCOC(=O)CSc1nc2ccc(Nc3nc(N4CCOCC4)nc(N4CCOCC4)n3)cc2s1	-0.17 (inactive)
CCn1c(C2CC(=O)N(Cc3ccccc3)C2)nc2ccccc21 (configuration not stated)	-5.96 (active)
Cc1ccc(Nc2cc(C)nn2-c2nc(C)cc(=O)[nH]2)cc1	-3.51 (active)
O=C(NCCCN1CCCCCC1)C1CC(=O)N(C2CCCC2)C1 (configuration not stated)	4.02 (inactive)
COc1ccc(NC(=O)CCC(=O)OCc2ccc(Br)cc2)cc1	-5.13 (active)
Cc1cc(N2CCOCC2)nc2ccc(NC(=S)N3CCCCC3C)cc12 (configuration not stated)	1.7 (inactive)
CCS(=O)(=O)c1ccc2oc(SCC(=O)NC3CCCC(C)C3C)nc2c1 (configuration not stated)	4.28 (inactive)
COc1ccc(N(C)S(=O)(=O)c2cccc(C(=O)Nc3nc4ccccc4[nH]3)c2)cc1	-3.07 (active)
CCOC(=O)N1CCN(C(=O)c2cc(S(=O)(=O)N3CCCC3)cn2C)CC1	3.05 (inactive)
CCCCOc1ccc(-c2cc(C(F)(F)F)c(C#N)c(SCC(=O)O)n2)cc1	4.82 (inactive)
CCO[C@@H]1OC(C(=O)Nc2ccccc2)=C[C@H](c2ccc(C(F)(F)F)cc2)[C@H]1CCCO	-3.04 (active)
O=c1[nH]c2ccccc2nc1/C=C/c1ccc(F)cc1	5.99 (inactive)
CC(C)(C)C(=O)c1sc2nc(-c3cccs3)cc(C(F)(F)F)c2c1N	13.8 (inactive)
CC(C)(C)c1cc(C(=O)NCc2cccnc2)ccn1	4.34 (inactive)
CC(OC(=O)c1ccc2ncsc2c1)C(=O)Nc1ncc(Cl)cc1Cl (configuration not stated)	-5.12 (active)
CC(Cc1cccs1)NC(=O)Nc1ccccc1 (configuration not stated)	-4.74 (active)
CCOc1cccc2cc(C(N)=O)c(=NCc3ccccc3)oc12	-3.34 (active)
COc1ccc(C)cc1NC(=O)CC(NC(C)=O)c1ccccc1 (configuration not stated)	4.5 (inactive)
COc1cccc(C(=O)CN2C(=O)C(C)(C)Oc3ccc(C(=O)N4CCCCCC4)cc32)c1	3.58 (inactive)
